Values without a mark were called inactive. Cut-off read from the data, not from the text of the source: active = IC50 below about 40 µM; inactive = the rest.

The nature of the assay: compound optical interference in time-resolved FRET – biochemical, fluorescence ratio, artefact control, SAR follow-up (AID 2496). The following applies: HTRF spectral interference counter-screen. On the technique in general: TR-FRET usually uses a lanthanide donor and a delayed reading to cut background.

For the compound `O=C(c1ccc2nc(-c3ccco3)c(-c3ccco3)nc2c1)N1CCC2(CC1)OCCO2`, the IC50 is greater than 50 µM.

The term IC50 denotes the concentration that inhibits the measured activity by half.

For the origin of these results see PubChem BioAssay AID2496 (Sanford-Burnham Center for Chemical Genomics, 2010).
